Results taken from the supplement of paper PMC13380429.
Where a name gives a salt, the structure may show the parent alone. Values without a mark were called inactive.

tested on: Vero E6 infected with SARS-CoV-2; test: SARS-CoV-2 infection rate relative to infected DMSO; higher = more infection, active = 60 or less; conditions: 24 h

Compound | SARS-CoV-2 infection rate
CCOc1ccc(Nc2nc(-c3c(C)nc4ccccn34)cs2)cc1 (0.833333 µM) | 102%
CCC(=O)O[C@]1(C(=O)CCl)[C@@H](C)C[C@H]2[C@@H]3CCC4=CC(=O)C=C[C@]4(C)[C@@]3(F)[C@@H](O)C[C@@]21C [clobetasol-propionate] (10 µM) | 105%
O=[N+]([O-])c1ccc2c(c1)S(=O)(=O)C=C2 [stattic] (0.833333 µM) | 100%
O=C(NC(=O)c1c(F)cccc1Cl)NC1c2ccccc2-c2ccccc21 (10 µM) | 102%
CCCc1cc(=O)[nH]c(=S)[nH]1 [propylthiouracil] (10 µM) | 104%
CC(C)[C@H]1C(=O)N[C@@H](CCCNC(=N)N)C(=O)NCC(=O)N[C@@H](CC(=O)O)C(=O)N[C@H](Cc2ccccc2)C(=O)N1C [cilengitide] (10 µM) | 109%
CC(C)=CCC/C(C)=C/CC/C(C)=C/CC[C@]1(C)CCc2cc(O)cc(C)c2O1 [delta-tocotrienol] (10 µM) | 104%
Oc1cc2c(cc1O)CN(C(=S)NCCc1ccc(Cl)cc1)CCC2 [capsazepine] (10 µM) | 92.5%
Nc1nc(NCCc2ccc(O)cc2)nc2nc(-c3ccco3)nn12 (10 µM) | 111%
CCCCN(CCCC)C(=O)CN1C[C@H](c2ccc3c(c2)OCO3)[C@@H](C(=O)O)[C@@H]1c1ccc(OC)cc1 [atrasentan] (10 µM) | 108%
CC(=O)Nc1ccc(S(=O)(=O)c2ccc(NC(C)=O)cc2)cc1 [acedapsone] (10 µM) | 98%
COC(=O)c1ccccc1O [methyl-salicylate] (10 µM) | 110%
OC(c1ccccc1)(c1ccccc1)C1CCNCC1 [azacyclonol] (10 µM) | 110%
O=C(CCCCC(=O)Nc1c(I)cc(I)c(C(=O)O)c1I)Nc1c(I)cc(I)c(C(=O)O)c1I [iodipamide] (10 µM) | 93%
CCN(CC)S(=O)(=O)c1ccc(C(=O)O)cc1 [etebenecid] (10 µM) | 105%
Cc1nnc2n1-c1sc(CCC(=O)N3CCOCC3)cc1C(c1ccccc1Cl)=NC2 [apafant] (10 µM) | 112%

Compound | SARS-CoV-2 infection rate
CN1CC(=O)NC1=N [creatinine] (10 µM) | 99.5%
CC(C)NNC(=O)c1ccncc1 [iproniazid] (10 µM) | 108%
CC1(C)CCC(C)(C)c2cc(Cn3cccn3)c(/C=C/c3ccc(C(=O)O)cc3)cc21 [palovarotene] (10 µM) | 108%
O=C1Nc2ccccc2/C1=C1/Nc2ccccc2C1=O [indirubin] (10 µM) | 99%
CCN1CCN(Cc2ccc(Nc3ncc(F)c(-c4cc(F)c5nc(C)n(C(C)C)c5c4)n3)nc2)CC1 [abemaciclib] (10 µM) | 107%
CC(C)(C)C1CCc2c(sc(NC(=O)c3ccco3)c2C(=O)O)C1 (configuration not stated) (0.833333 µM) | 106%
C[C@H](Nc1cc(-c2cnn(C)c2)cc(Nc2cnccn2)n1)c1ccc(F)cc1 (0.833333 µM) | 114%
CC(C)(C=O)Cc1cc(C(C)(C)C)c(O)c(C(C)(C)C)c1 (10 µM) | 94%
CNCCc1cnc[nH]1 [N-alpha-methylhistamine-dihydrochloride] (10 µM) | 110%
CCN(c1ccccc1)c1cc(=NC)n(C)c(C)n1 (10 µM) | 94%
Cc1ccc(C(=O)Nc2ccc(CN3CCN(C)CC3)c(C(F)(F)F)c2)cc1C#Cc1cnc2cccnn12 [ponatinib] (10 µM) | 97%
Cc1cc2c(OCC(CNC(C)(C)C)OC(=O)c3ccccc3)cccc2[nH]1 (configuration not stated) [bopindolol] (10 µM) | 110%
c1cc(Cc2cnc[nH]2)ccn1 [immethridine] (10 µM) | 109%
O=C/C=C/c1ccccc1 [cinnamaldehyde] (10 µM) | 104%
CSc1ccc2c(c1)N(CCC1CCCCN1C)c1ccccc1S2 (configuration not stated) [thioridazine] (0.833333 µM) | 109%
NC(=O)c1ccccc1O [salicylamide] (10 µM) | 102%
